Some test systems named below: SR leukemia; RPMI-8226 leukemia; OVCAR-8 ovarian; OVCAR-5 ovarian; OVCAR-4 ovarian; SK-OV-3 ovarian; IGROV1 ovarian; OVCAR-3 ovarian; HS 578T breast; NCI/ADR-RES ovarian; T-47D breast; BT-549 breast; MDA-MB-435 melanoma; SW-620 colon; MCF7 breast; HCT-116 colon; HCC-2998 colon; KM12 colon.
What all share (assay): NCI-60 one-dose screen, 48 h (100 = growth as untreated, 0 = no growth, -100 = all killed)
What all share (conditions): 10 µM unless noted

About 83,000 compounds went through this panel and 20% of them were active in at least one assay; those are over-represented in the sample as a whole.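 Compound tested at a single concentration for 48 hours in 96-well plates; a percent growth value below 10 was scored as active.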 Unmarked numbers belong to inactive results. Active and inactive are the calls of the source.

In the case of `C=C1C(=O)O[C@@H]2[C@@H]3O[C@@](C)(CC/C=C(\C)CCC[C@@H]2C)[C@H](O)C[C@@H]13`, the growth was 13.7% with SR leukemia; 7.48% (active) in the test with RPMI-8226 leukemia; 35% in the test with OVCAR-8 ovarian; 97.5% in the test with OVCAR-5 ovarian; 70.1% in the test with OVCAR-4 ovarian; 92% with SK-OV-3 ovarian. Besides, the growth is 42.3% in the test on IGROV1 ovarian; 13.9% in the test on OVCAR-3 ovarian; 72.1% in the test with HS 578T breast; 37.5% in the test with NCI/ADR-RES ovarian; 50.9% in the test with T-47D breast; 19.1% in the test on BT-549 breast. Moreover, the growth is 19.2% in the test on MDA-MB-435 melanoma; 33.5% with SW-620 colon; 36.3% with MCF7 breast; -4.01% (active) in the test with HCT-116 colon; 97.5% with HCC-2998 colon; 75.8% in the test with KM12 colon.
Turning to `CCN1CCN(CC(=O)N2c3cccc4cccc(c34)N(C(=O)CN3CCN(CC)CC3)C2c2cn(-c3ccccc3)nc2-c2cccc([N+](=O)[O-])c2)CC1`, the growth in the test on SR leukemia is -48% (active); in the test with RPMI-8226 leukemia, -39.3% (active); in the test on OVCAR-8 ovarian, -9.32% (active); in the test with OVCAR-5 ovarian it was 1.54% (active); in the test with OVCAR-4 ovarian, -76.4% (active); in the test on SK-OV-3 ovarian, 115%. Further, the growth in the test on IGROV1 ovarian was -29.1% (active); in the test with OVCAR-3 ovarian it was -70.8% (active); in the test on HS 578T breast it was 69.6%; with NCI/ADR-RES ovarian, 47.3%; in the test on T-47D breast, -70.7% (active); in the test on BT-549 breast, 80.7%. The growth with MDA-MB-435 melanoma was -75.7% (active); in the test with SW-620 colon, -43.6% (active); in the test with MCF7 breast, -29% (active); in the test with HCT-116 colon, -54.9% (active); with HCC-2998 colon it was -49.1% (active); with KM12 colon it was 23.4%.
For `O=C(Nc1ccc(Cl)c(Cl)c1)NS(=O)(=O)c1cnccc1Oc1ccc(F)cc1`, the growth is 51.2% in the test with SR leukemia; -40.7% (active) with RPMI-8226 leukemia; 55.4% with OVCAR-8 ovarian; 82.7% in the test with OVCAR-5 ovarian; 52% with OVCAR-4 ovarian; 88.7% with SK-OV-3 ovarian. The growth is 71.7% with IGROV1 ovarian; 8.22% (active) with OVCAR-3 ovarian; 86% in the test with HS 578T breast; 53.3% with NCI/ADR-RES ovarian; -0.777% (active) in the test with T-47D breast; 93.7% in the test with BT-549 breast. Further, the growth in the test on MDA-MB-435 melanoma was 86.8%; in the test with SW-620 colon it was 65.3%; with MCF7 breast, 58.6%; in the test on HCT-116 colon, 41.3%; with HCC-2998 colon, 76.7%; with KM12 colon, 48.7%.
Regarding `c1cc2[nH]ncc2cc1-c1nc2ccc3[nH]ncc3c2c2c1CCC2`, the growth in the test on SR leukemia was 10.9%; with RPMI-8226 leukemia, 42.5%; in the test with OVCAR-8 ovarian, 53.9%; with OVCAR-5 ovarian it was 91.7%; in the test with OVCAR-4 ovarian it was 57.9%; with SK-OV-3 ovarian, 5.23% (active). The growth in the test on IGROV1 ovarian is 22.6%; with OVCAR-3 ovarian, 56.4%; with HS 578T breast it was 14.9%; in the test on NCI/ADR-RES ovarian, 58.1%; with T-47D breast it was 56.8%; with BT-549 breast, 38.3%. For the same compound, the growth in the test on MDA-MB-435 melanoma is -7.86% (active); in the test on SW-620 colon, 12.6%; in the test with MCF7 breast it was 32%; in the test on HCT-116 colon it was 16.9%; with HCC-2998 colon, 73.7%; with KM12 colon, 31.4%.
With `FC(F)(F)c1cccc(-c2cn3c(ccc4ccccc43)n2)c1`, the growth in the test with SR leukemia was 95.1%; in the test on RPMI-8226 leukemia, 94.4%; with OVCAR-8 ovarian it was 94.8%; with OVCAR-5 ovarian it was 102%; with OVCAR-4 ovarian, 97.7%; in the test with SK-OV-3 ovarian it was 85.7%. Also, the growth in the test on IGROV1 ovarian was 81.5%; in the test with OVCAR-3 ovarian, 97.2%; with HS 578T breast, 104%; with NCI/ADR-RES ovarian it was 92.6%; in the test on T-47D breast, 46.5%; in the test on BT-549 breast it was 91.1%. Moreover, the growth in the test on MDA-MB-435 melanoma was 100%; in the test on SW-620 colon, 89.5%; in the test with MCF7 breast, 41%; with HCT-116 colon it was 88%; with HCC-2998 colon, 105%; in the test with KM12 colon, 91%.
For the compound `Cc1ccc(S(=O)(=O)C2=C3C(=C(c4ccccc4)c4ccccc43)CN(S(=O)(=O)c3ccc(C)cc3)C2)cc1`, the growth in the test on SR leukemia was 3.89% (active); in the test with RPMI-8226 leukemia, -21.7% (active); in the test with OVCAR-8 ovarian, 21.8%; with OVCAR-5 ovarian it was 93.7%; in the test with OVCAR-4 ovarian, 70.3%; with SK-OV-3 ovarian it was 92.6%. Further, the growth in the test with IGROV1 ovarian is 54%; in the test with OVCAR-3 ovarian, 56.9%; with HS 578T breast it was 62.4%; in the test on NCI/ADR-RES ovarian, 27.8%; in the test on T-47D breast, 12%; in the test with BT-549 breast, -1.45% (active). The growth was 74.2% in the test on MDA-MB-435 melanoma; -17.7% (active) with SW-620 colon; 37.6% in the test on MCF7 breast; 8.4% (active) in the test with HCT-116 colon; 88.9% in the test on HCC-2998 colon; 64.1% with KM12 colon.
As to `CCOc1cc2c(Cl)ncnc2c(OCC)c1OCC`, the growth in the test on SR leukemia is 4.52% (active); in the test with RPMI-8226 leukemia, 15.5%; with OVCAR-8 ovarian, 99.6%; in the test with OVCAR-5 ovarian it was 96.7%; with OVCAR-4 ovarian, 94.9%; in the test on SK-OV-3 ovarian it was 108%. Further, the growth in the test with IGROV1 ovarian was -65.2% (active); with OVCAR-3 ovarian, 3.36% (active); in the test on HS 578T breast, 94.7%; with NCI/ADR-RES ovarian, 92.5%; in the test on T-47D breast, 76.3%; in the test on BT-549 breast, 75.1%. For the same compound, the growth is 78.5% in the test with MDA-MB-435 melanoma; 59.2% with SW-620 colon; 52.4% in the test on MCF7 breast; 49.6% in the test with HCT-116 colon; -45.3% (active) with HCC-2998 colon; 71.6% with KM12 colon.
Regarding `COc1cc(NC(=O)SC2=NCCS2)cc(OC)c1`, the growth in the test on SR leukemia was 93.9%; in the test on RPMI-8226 leukemia it was 63.2%; in the test on OVCAR-8 ovarian it was 98.7%; in the test on OVCAR-5 ovarian it was 97.7%; with OVCAR-4 ovarian it was 98%; in the test on SK-OV-3 ovarian, 98%. For the same compound, the growth is 139% with IGROV1 ovarian; 113% in the test on OVCAR-3 ovarian; 99.7% in the test on HS 578T breast; 99% in the test on NCI/ADR-RES ovarian; 87.2% with T-47D breast; 95.4% in the test with BT-549 breast. The growth with MDA-MB-435 melanoma is 113%; in the test on SW-620 colon it was 95.8%; in the test with MCF7 breast, 94.1%; in the test with HCT-116 colon, 108%; in the test on HCC-2998 colon, 114%; in the test on KM12 colon, 106%.
In the case of `O=C(Nc1ccncc1)C(=O)c1cn(S(=O)(=O)c2ccc(Oc3ccccc3)cc2)c2ccccc12`, the growth with SR leukemia is 92.9%; with RPMI-8226 leukemia it was 76.4%; in the test on OVCAR-8 ovarian, 99.3%; in the test on OVCAR-5 ovarian, 87.5%; with OVCAR-4 ovarian, 88.3%; with SK-OV-3 ovarian, 86.4%. Besides, the growth in the test with IGROV1 ovarian was 82.7%; in the test on OVCAR-3 ovarian it was 112%; with HS 578T breast, 92%; with NCI/ADR-RES ovarian, 92.5%; in the test on T-47D breast it was 66.4%; with BT-549 breast, 94.9%. Besides, the growth with MDA-MB-435 melanoma was 94.1%; with SW-620 colon, 94.2%; with MCF7 breast it was 94.3%; in the test on HCT-116 colon, 87.9%; with HCC-2998 colon it was 81.5%; in the test with KM12 colon it was 99.1%.

Values taken from PubChem BioAssay (NCI).
